Results published in PubChem BioAssay (NCI).
Values joined by “and” are separate entries in the source; they are usually repeats but may differ in a detail not shown here. Identical values can stand only once. This is part of a sample that, as a whole, favours compounds with a hit. Of some 83,000 tested, about 20% had one in any assay.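 48-hour exposure, single concentration, 96-well plates; percent growth endpoint where 0 means no net growth. Active: below 10.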 Active and inactive are the calls of the source.

test system: OVCAR-5 ovarian; test: NCI-60 one-dose screen, 48 h (100 = growth as untreated, 0 = no growth, -100 = all killed); conditions: 10 µM
Protocol: Growth inhibition of the OVCAR-5 human tumor cell line is measured as a screen for anti-cancer activity. Cells are grown in 96 well plates and exposed to the test compound for 48 hours. Compounds are tested at a single concentration, which is 10^-5 M for most compounds. The reported endpoint is percent growth (GI% or GIPRCNT), where numbers from 0 - 100% represent growth inhibition, and numbers from -100% - 0 represent cell death. For example, a value of 40 represents 60% growth inhibition. A value of 0 means no net growth occurred over the course of the experiment. A value of -40 indicates 40% of cells at the beginning of the experiment died by the end of the experiment. A value of -100 means all cells are dead at the end of the experiment.
NCI-60 Human Tumor Cell Lines Screen was performed using the standard one-dose NCI protocol, which is described in more detail at https://dtp.cancer.gov/discovery_development/nci-60/default.htm.
Compounds with GIPRCNT values below 10 were considered active. Activity score was based on GIPRCNT using the following formula: […]
Score is 0 for GIPRCNT values of 100 or above, 50 for GIPRCNT values of 0, and 100 for GIPRCNT values of -100.

| Compound | growth |
| --- | --- |
| CC1(C)OB(c2ccc(Cn3cc(F)c(=O)[nH]c3=O)cc2)OC1(C)C | 97.5% (inactive) |
| CCc1ccccc1-n1c(N)c(C#N)c(-c2ccc(OC)c(OC)c2)c(C#N)c1=O | 107% (inactive) |
| CC(C)(C)c1cc(NC(=O)Cc2ccc(-c3cnc4cc(-c5cnn(CCN6CCOCC6)c5)ccc4n3)cc2)no1 | 24.2% (inactive) |

same assay, conditions: 10 µM unless noted

| Compound | growth |
| --- | --- |
| O=C1c2c(O)cc(O)cc2OC(c2ccc(O)c(O)c2)C1O (stereo not given) | 104% (inactive) |
| NS(=O)(=O)c1cc2c(cc1Cl)NC(C(Cl)Cl)NS2(=O)=O (stereo not given) | 96.6% (inactive) |
| Oc1ccccc1/C=N\NC(=S)N/N=C/c1ccccc1O | 59.2% (inactive) and 59.6% (inactive) |
| CCc1c(CC(=O)O)c2cc(C)ccc2n1Cc1ccc(Cl)cc1 | 98.2% (inactive) and 98.6% (inactive) |
| CC(O)(CC(=O)CC(=O)c1ccccc1)c1ccccc1 (stereo not given) | 102% (inactive) and 103% (inactive) |
| COc1cc(C(=O)c2ccc3c(c2)OCO3)cc(OC)c1OC | 62.3% (inactive) and 63.4% (inactive) |
| COc1ccc(Cn2c(NCCN=C(N)N)nc(=O)n(Cc3ccc(F)cc3)c2=O)cc1 | 89.9% (inactive) and 95.8% (inactive) |
| CCN1CCN(CCNc2nccc(-c3c(-c4cccc(O)c4)nc4sccn34)n2)S1(=O)=O | 87.2% (inactive) and 95.5% (inactive) |
| Cc1ccc(S(=O)(=O)Nc2ccc3cc([N+](=O)[O-])ccc3c2[N+](=O)[O-])cc1 | 96.9% (inactive) and 106% (inactive) |
| O=C(CCc1ccc(O)cc1)N/N=C/c1cc(Br)ccc1O | 53.3% (inactive) |
| CCOC(=O)c1sc(N)nc1-c1ccccc1 | 90.9% (inactive) |
| Cc1cc(N=Nc2ccc(C)c(N=Nc3cc(C)c(N)cc3N)c2)c(N)cc1N | 92.5% (inactive) and 86.8% (inactive) |
| NC(=S)NN=C1CCC(C2CCCCC2)CC1 (stereo not given) | 110% (inactive) and 93.3% (inactive) |
| CCC(C)C1(C2CCCC2)NC(=O)NC1=O (stereo not given) | 111% (inactive) and 105% (inactive) |
| Nc1nc(SC/C=C/CCl)c2[nH]cnc2n1 | 109% (inactive) and 101% (inactive) |
| CCOC(=O)C(CNc1ccccc1)C(=O)OCC | 102% (inactive) |
| COc1ccc(CCN(C)CCCC(C#N)(c2ccc(OC)c(OC)c2)C(C)C)cc1OC (stereo not given) | 93.1% (inactive) and 81% (inactive) and 92.6% (inactive) |

| Compound | growth |
| --- | --- |
| Cn1cc(-c2cc3c(Nc4ccc(CC(=O)Nc5cc(C(C)(C)C)on5)cc4)ncnc3[nH]2)cn1 | -8.65% (active) and 5.67% (active) |
| Cn1c(=O)n(-c2ccc(C(C)(C)C#N)cc2)c2c3cc(-c4cnc5ccccc5c4)ccc3ncc21 | 10.4% (inactive) and 19.4% (inactive) |
| Cc1ccc(S(=O)(=O)Nc2nc3ccccc3nc2Nc2ccc3nsnc3c2)cc1 | 92.1% (inactive) and 87.2% (inactive) |
| O=C(Oc1cccc(OC(=O)c2ccccc2)c1)c1ccccc1 | 92.7% (inactive) and 102% (inactive) |
| O=C(N/N=C/c1cccc2ccccc12)C1CC1 | 122% (inactive) and 100% (inactive) |
| CCCCOc1cc(C(=O)NCCN(CC)CC)c2ccccc2n1 | 91.4% (inactive) and 97.6% (inactive) |
| CC(C)Cc1ccc(C(C)C(=O)NCc2ccc(Cn3c(=O)sn(CCCI)c3=O)cc2)cc1 (stereo not given) | 103% (inactive) and -58.1% (active) |
| COc1cc(Nc2nc3ccccc3nc2NS(=O)(=O)c2ccc(NC(=O)c3ccc(C)c(OC)c3)cc2)cc(OC)c1 | 71.2% (inactive) and 3.89% (active) |
| CCOc1ccc2cc(-c3nn(CC4CCNCC4)c4ncnc(N)c34)ccc2c1 | 92% (inactive) and 70.5% (inactive) |
| CC(=O)C(/C=N/C(N)=O)=C(/C)O | 109% (inactive) |
| CCN(CC)CCNc1ccc(C)c2sc3ccccc3c(=O)c12 (tested in a mixture with another compound) | 48.8% (inactive) and 51.6% (inactive) |
| Nc1cc(-c2cccc(OC(F)(F)F)c2)nc2ccc(N3CCCC3)cc12 | 31.7% (inactive) and 38.4% (inactive) and 30.1% (inactive) |
| COc1ccc(S(=O)(=O)N2CCOCC2)cc1NC(=O)c1[nH]c(C)c2c1CCCCC2=O | 102% (inactive) and 66.8% (inactive) |
| C1CCCCNCCC1 | 106% (inactive) |
| OCCN1CCN(CCO)CC1 | 111% (inactive) and 91.2% (inactive) and 105% (inactive) |
| Nc1ccc2ccc(N)cc2c1 | 124% (inactive) |
| CC(C(=O)O)n1cc(C#N)c(=O)[nH]c1=O (stereo not given) | 94.8% (inactive) and 105% (inactive) |

same assay, conditions: 30 µM

| Compound | growth |
| --- | --- |
| CC(C)(C)c1cc(NC(=O)Cc2ccc(-c3cnc4cc(-c5cnn(CCN6CCOCC6)c5)ccc4n3)cc2)no1 | 20.1% (inactive) |

same assay, conditions: 50 µM

| Compound | growth |
| --- | --- |
| CC1(C)OB(c2ccc(Cn3cc(F)c(=O)[nH]c3=O)cc2)OC1(C)C | 70.4% (inactive) |

same assay, conditions: 100 µM

| Compound | growth |
| --- | --- |
| CCc1ccccc1-n1c(N)c(C#N)c(-c2ccc(OC)c(OC)c2)c(C#N)c1=O | 48.6% (inactive) |
